Consider 137 molecules from paper PMC9574860, “Chemical Toolkit for PARK7: Potent, Selective, and High-Throughput” (Journal of Medicinal Chemistry, 2022).

About 400 (5.1%) of roughly 7,900 compounds showed an effect of 50% or more. This is one part of a sample in which strong results are shown more often than they occur.

Chain of Parkinson's disease protein 7 (PARK7/DJ1) (Q99497 whole entry, looked up, the tested form may be a part): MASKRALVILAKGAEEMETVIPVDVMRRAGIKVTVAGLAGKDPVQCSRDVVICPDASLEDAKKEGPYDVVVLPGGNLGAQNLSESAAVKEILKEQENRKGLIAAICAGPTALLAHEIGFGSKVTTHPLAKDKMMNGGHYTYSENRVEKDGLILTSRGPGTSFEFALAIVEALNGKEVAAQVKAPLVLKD

The target of the test is Parkinson's disease protein 7 (PARK7/DJ1) (human, UniProt Q99497). As to the kind of experiment: primary screen, percent inhibition; read as competition with a fluorescent probe by fluorescence polarization; higher = more effect of the substance. Conditions: 100 µM. An outline of the steps:
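Fluorescence-polarization probe displacement (JYQ-107, 20 nM final, 2 h) after 2 h preincubation of PARK7 (0.2 μM final) with each fragment at 100 μM final. Read-out ex/em 480/520 nm; remaining activity derived from FP signal loss relative to reference controls.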
As for `COc1cc(CO)ccc1B1OC(C)(C)C(C)(C)O1`, the Inhibition % stood at 4.39%.
Under `OB(O)C1CCN(Cc2cc3c(cn2)OCCO3)C1` (centres unmarked) stands 21.4%; under `O=S(=O)(F)c1ccc(S(=O)(=O)Nc2nccs2)cc1`, 64%.
For the molecule `C=CC(=O)N(CC)C1CCOC(C)(C)C1` (centres unmarked), the Inhibition % is recorded as 8.38%.
As for `C=CC(=O)N1CCOCC1c1cccc(F)c1` (centres unmarked), the Inhibition % is 2.96%.
For the molecule `O=C1CC2(CCNCC2)N1`, the Inhibition % came to 3.72%.
With `COc1ccc(NCCS(=O)(=O)F)cc1.Cl` the figure was 44.4%; with `CN(C(=O)CCl)C(c1ccccc1)c1ccccc1`, 6.29%.
With `CSC1(C(=O)Nc2cccc(S(=O)(=O)F)c2)CC1` the figure was 101%; with `O=C(CCl)N(Cc1ccccc1)c1ccccc1`, 10.7%; with `N#Cc1cccc(N2CC(O)CC2c2ccccc2)n1` (centres unmarked), 96.9%.
With `C=CC(=O)N1CC2(CCOCC2)C1C(C)C` (centres unmarked) the figure was 7.75%; with `C=CC(=O)NC1CCCCNC1=O` (centres unmarked), 3.54%; with `O=C(NCCC(=O)N1CCCCC1)c1cc(S(=O)(=O)F)c[nH]1`, 5.43%.
In the case of `O=C(CCl)Nc1ccc(F)c(F)c1F`, the Inhibition % was found to be 32.8%.
Under `Cc1csc(NC(=O)CCl)n1` stands -1.74%; under `O=C(O)c1ccc(CS)c(F)c1`, 82.7%; under `C=CC(=O)NCCN(C)C1CCCCC1`, 10.8%.
As to `C=CC(=O)N1CCC(NC(C)=O)(c2nc(C)cs2)C1` (centres unmarked), the Inhibition % came to 5.8%.
`COc1ccc(CS(=O)(=O)F)cc1`: the Inhibition % stood at 88.4%.
With `CCOc1cc(C)c(Cl)cc1S(=O)(=O)n1cnc(C)c1` the figure was 5.28%; with `Nc1ccccc1S(=O)(=O)F`, 44.7%; with `Cc1ccc(C=CS(=O)(=O)Nc2ccnn2C(C)C)cc1`, 13%.
With `Cc1ccc(C=CC(=O)N2CC(=O)Nc3ccccc32)o1` the figure was 15.2%; with `Cn1cc(NS(=O)(=O)c2cccc(S(=O)(=O)F)c2)ccc1=O`, 103%.
With `Cc1c(C#N)c(S)nc2c1CCC2` the figure was 15.1%; with `O=C(C1CCOCC1)N1CCCC(S(=O)(=O)F)C1` (centres unmarked), 8.98%.
For the molecule `CC1(C)OB(c2ccc(N)nc2)OC1(C)C`, the Inhibition % amounted to 9.29%.
With `O=C(CCl)NC(=O)c1cccc([N+](=O)[O-])c1` the figure was 31.5%; with `C=CC(=O)N1CCC(OCC2CC2)CC1`, -0.254%.
With `C=CS(=O)(=O)c1cccc(C#N)c1`, the Inhibition % worked out at 6.17%.
For `Cc1ccc(NS(=O)(=O)CCCS(=O)(=O)F)nc1`, the Inhibition % is listed as 80.1%.
As to `Cc1csc(NC(=O)CCN2C(=O)CCC2=O)n1`, the Inhibition % came out at 5.08%.
In the case of `CN(Cc1cnn(C)c1)C(=O)CCl.Cl`, the Inhibition % stood at 20.6%.
Turning to `COC(=O)c1cc([N+](=O)[O-])cc(B2OC(C)(C)C(C)(C)O2)c1C`, the Inhibition % was 12.9%.
With `CC1(C)OB(c2ccc3c(c2)NC(=O)C3)OC1(C)C` the figure was 27.3%.
Under `Cc1ccc(Cl)c(OCC2CO2)c1` (centres unmarked) stands 7.81%; under `Cc1ccc(CNC(=O)n2ccnc2)cc1`, 104%; under `Cc1noc(C)c1Cn1c(-c2ccccc2)noc1=O`, 14.3%.
With `C=CC(=O)Nc1nc2cnccn2n1` the figure was 23%; with `Cc1ccc(S(=O)(=O)F)nn1`, 65.4%; with `CC1=C(C)CN(c2nccnc2C#N)CC1`, 26%.
Turning to `O=C(CCl)NC(=O)c1cccs1`, the Inhibition % was found to be 23.4%.
For the molecule `O=C(CCl)NC(=O)Nc1ccc2c(c1)OCCO2`, the Inhibition % was 7.05%.
As to `N#Cc1ncn(CCC(=O)NCc2ccc(F)cc2)n1`, the Inhibition % was determined as 7.22%.
Under `Cc1cc(C(=O)Nc2cccc(S(=O)(=O)F)c2)c(C(F)(F)F)o1` stands 96.8%; under `Cc1ccc(B2OC(C)(C)C(C)(C)O2)c(C#N)c1`, -0.714%; under `C=CC(=O)N1CCC(c2cc3ccccc3[nH]2)C1` (centres unmarked), 13.2%.
Consider `C=CC(=O)N(C)C1C(C)CCCC1C` (centres unmarked), for which the Inhibition % is 5.45%.
Regarding `N#Cc1cccc(F)n1`, the Inhibition % is recorded as 4.58%.
Under `O=C(CCl)N(C1CCCC1)C1CCS(=O)(=O)C1` (centres unmarked) stands 7.16%; under `C=CC(=O)N(C)Cc1cc2ccccc2o1`, 5.57%; under `Cc1cc(B2OC(C)(C)C(C)(C)O2)cc(N)n1`, 5.05%.
Under `Cc1cc(C=C(C#N)C(N)=O)c(C)n1C1CC1` stands 2.13%; under `C=CC(=O)NC(NC(=O)C=C)c1ccccc1`, 11.8%.
With `CC1(C)OB(c2ccncc2)OC1(C)C` the figure was 4.41%.
For the molecule `N#Cc1ccc(NC(=O)CCl)cc1Cl`, the Inhibition % came to 29.1%.
Regarding `O=C(CCl)c1ccccn1`, the Inhibition % is 102%.
With `COc1ccc2[nH]c(CCCCl)nc2n1.Cl` the figure was 23.2%; with `O=C(CCl)Nc1ccc(N=Nc2ccccc2)cc1`, 5.15%; with `C=CC(=O)NC1COc2cc(F)cc(F)c21` (centres unmarked), 3.21%.
Regarding `O=S(=O)(Oc1ccccc1C(F)(F)F)c1c[nH]cn1`, the Inhibition % came to 10.4%.
Consider `O=S1(=O)C=CC(O)C1` (centres unmarked), for which the Inhibition % is reported as 4.75%.
Consider `C=CC(=O)NC1CCN(c2ncccc2F)C1` (centres unmarked), for which the Inhibition % worked out at 14.9%.
`NC(=O)C1CCCCN1C(=O)CCl` (centres unmarked): the Inhibition % stood at 12.3%.
Turning to `C=CC(=O)N1CCOC(C)(C(F)F)C1` (centres unmarked), the Inhibition % is 7.7%.
For the molecule `O=c1onc(-c2ncccn2)n1Cc1ccc(Cl)s1`, the Inhibition % is recorded as 2.32%.
With `Cn1cc(C(C)(C)C(=O)Nc2cccc(S(=O)(=O)F)c2)cn1` the figure was 88.2%; with `CN1CCC2(CCCN2C(=O)c2cccc(S(=O)(=O)F)c2)CC1`, 10.6%; with `C=CC(=O)N1CCC(CCC#N)CC1`, 8.36%.
As to `OB(O)c1ccc(OCC(F)(F)F)cc1F`, the Inhibition % was found to be 13%.
With `Cc1cccc(Oc2ccc(NC(=O)CCl)cc2)c1`, the Inhibition % is 81.6%.
For the molecule `Cn1ccc(Nc2ccc(S(=O)(=O)F)cn2)n1`, the Inhibition % was determined as 4.77%.
Under `COC(=O)c1ccc(Oc2ccc(C#N)nc2)cc1` stands 6.29%; under `Cc1cc(C(=O)Nc2cccc(S(=O)(=O)F)c2)nn1C(C)(C)C`, 32.8%; under `C=CC(=O)NC1CC(OCC)C12CCCC2` (centres unmarked), 8.99%.
Regarding `N#Cc1ncccc1OCCc1ccccc1`, the Inhibition % is reported as 13.6%.
With `COc1nscc1B1OC(C)(C)C(C)(C)O1` the figure was 20.8%.
With `NCC1CCCCN1C(=O)C=Cc1ccccn1` (centres unmarked) the figure was 1.06%.
With `C=CC(=O)N1CCC(Cc2ccncc2)C1` (centres unmarked) the figure was 6.08%.
With `N#Cc1ncn(-c2ncc(C(F)(F)F)cc2Cl)n1`, the Inhibition % amounted to 6.83%.
Consider `O=c1c2sccc2nc(S)n1CCCN1CCOCC1`, for which the Inhibition % came to 1.46%.
Under `COc1ccc(F)cc1S(=O)(=O)n1ccnc1C` stands 3.76%.
Under `C=CC(=O)N1CCN(C(=O)OCC(C)C)CC1` stands 11.5%; under `Cc1ccc(NC(=O)CN(C)C(=O)CCl)cc1`, 96.5%; under `C=CC(=O)NCc1c(C)noc1C`, 13.4%.
Regarding `C=CC(=O)N1CC(C)OC2(CCOC(C)C2)C1` (centres unmarked), the Inhibition % is recorded as 9.19%.
Consider `CC(NC(=O)Cn1cnc(C#N)n1)c1ccc(F)cc1` (centres unmarked), for which the Inhibition % is 4.98%.
For the molecule `O=C(CCl)NCC(=O)c1ccccc1`, the Inhibition % was 4.23%.
With `O=C1CCC(CC(=O)Nc2cccc(S(=O)(=O)F)c2)CC1` the figure was 98.3%.
With `CCN(c1ccc(NC(=O)CCl)cc1)C(C)C.Cl`, the Inhibition % is on record as 98.6%.
With `O=C(CC1SC(=O)NC1=O)Nc1ccccc1` (centres unmarked) the figure was 82.7%.
Turning to `O=C(CCl)NCc1ccc(F)cc1C(F)(F)F`, the Inhibition % was determined as 13.5%.
Under `Cc1ccc(C(=O)O)cc1B1OC(C)(C)C(C)(C)O1` stands 9.09%.
Under `CN(c1ccccc1)S(=O)(=O)C=Cc1ccccc1` stands 4.34%; under `CC1CC(Sc2cnccn2)C(=O)O1` (centres unmarked), 48.8%.
With `CC(C)(C)OC(=O)c1cc2ccc(B3OC(C)(C)C(C)(C)O3)cc2[nH]1` the figure was 7.8%; with `Cc1ccc(Sc2ccc(NC(=O)CCl)cc2)cc1C`, 34.5%.
Regarding `Cc1csc(NS(=O)(=O)c2cccc(S(=O)(=O)F)c2)n1`, the Inhibition % is recorded as 83.9%.
Consider `CC1(C)NC(=O)C1(C)C`, for which the Inhibition % came to 2.57%.
For the molecule `C=CC(=O)NC(=O)NC12CC3CC(CC(C3)C1)C2`, the Inhibition % amounted to 3.27%.
Under `NC(=O)Nc1ccc(C(=O)CCl)cc1` stands 89.6%; under `O=C(CCl)Nc1cccnc1N1CCCC1`, 18.8%; under `COc1ccccc1NS(=O)(=O)C=Cc1ccccc1`, 7.7%.
Under `CCCC(=O)Nc1ccc(C(=O)CCl)cc1` stands 5.21%; under `O=C(c1cc(F)cc(F)c1)N1CCCCC1C1OCCO1` (centres unmarked), 3.28%.
With `Cc1ccc(NC(=O)C(C#N)=Cc2cn(C)cn2)c(C)c1` the figure was 10.3%; with `C=CC(=O)NCC1=CCOCC1`, 6.41%.
Turning to `CCOC(=O)N1CCN(C(=O)CCl)CC1`, the Inhibition % worked out at 67.8%.
For the molecule `O=S(=O)(F)c1ccc(Cl)cc1`, the Inhibition % turned out to be 27%.
With `Cc1nn(C)c(Cl)c1C=CC(=O)N1CCC(CN)CC1.Cl` the figure was 15.7%; with `CN(CC(=O)Nc1ccc(Cl)cc1)C(=O)CCl`, 75.9%.
Under `O=C(CCl)c1ccc(Cl)s1` stands 94.6%; under `Cc1ccc(C#N)nc1N1CCCOC(C)C1` (centres unmarked), 42.8%.
With `CC1(C)OB(c2cc(Cl)ccc2N)OC1(C)C` the figure was 13.4%; with `O=S(=O)(F)c1ccccc1C(F)(F)F`, 11.3%.
With `CN(Cc1ncnn1C)S(=O)(=O)C=Cc1ccccc1`, the Inhibition % was 3.12%.
As to `O=C(CCl)c1ccc(F)cc1F`, the Inhibition % stood at 18.5%.
Under `COc1cc(OC)c(OC)cc1CS` stands 63.9%.
In the case of `N#Cc1ccc2[nH]ccc2n1`, the Inhibition % came out at 18.7%.
Turning to `COc1ccc(NS(=O)(=O)C=Cc2ccccc2)cc1`, the Inhibition % was 1.18%.
Under `CC1(NC(=O)CCl)CCS(=O)(=O)C1` (centres unmarked) stands 2.17%; under `CC(c1cc2ccccc2o1)N(C)C(=O)CCl` (centres unmarked), 96.1%.
For `O=C1CCC(=O)N1CC(=O)N1CCCc2ccccc21`, the Inhibition % is on record as 10.8%.
With `CC(C)Cc1ccc(C(C)NC(=O)CCl)cc1` (centres unmarked) the figure was 9.76%.
With `O=C(C1CCOCC1)N1CCC(CS(=O)(=O)F)CC1` the figure was 20.1%; with `CC1(C)OB(c2ccc(N)c(CO)c2)OC1(C)C`, 7.71%.
With `C=CC(=O)N1CCOCC2(CC2)C1` the figure was 33.9%; with `COc1ccc2cc(CN(C)C(=O)CCl)ccc2c1`, 8%.
For `O=C(CCl)COc1ccc(Cl)cc1`, the Inhibition % amounted to 97.8%.
With `O=C(CCl)Nc1cccc(Oc2ccccc2)c1` the figure was 55.6%; with `CC1(C)[C@@H](Nc2cnc(C#N)cn2)[C@@H]1c1ccccc1` (racemic), 10.2%; with `N#Cc1cnn(Cc2ccc(S(=O)(=O)F)cc2)c1`, 7.21%.
With `COc1ccc(C2=NC(=Cc3csc(C)n3)C(=O)O2)cc1` the figure was 14.1%.
With `COc1cc(SC#N)ccc1O`, the Inhibition % is reported as 15.4%.
For the molecule `CC(C#N)NS(=O)(=O)c1cccc(S(=O)(=O)F)c1` (centres unmarked), the Inhibition % worked out at 102%.
With `C=CC(=O)N1CCC(n2cccc2)CC1` the figure was 6.94%.
